Screening results (PubChem)
This is a sample that favours compounds with a hit; in the whole collection about 9.2% have one here.
SMN2 splice enh = qHTS Assay for Enhancers of SMN2 Splice Variant Expression. Potency, µM (top dose mostly 46.1 µM), actives largely listed as activators. AID 1458, 2008. HEK293 SMN2-luciferase splicing reporter, luminescence, 30-36 h. hit rate 2.8% among 210,000; also: nearly all actives have a fitted effect of over 55% in size
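qHTS luciferase splicing reporter: luminescence rises when SMN2 exon 7 is included in transfected HEK293 cells. Compound exposure lasted 30-36 h at 37C, with 4.5 mM final sodium butyrate as control, followed by a ONE-Glo read.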
NPC1 promoter act = qHTS Assay for NPC1 Promoter Activators | Potency, µM (top dose mostly 9.22 µM), usual class: activators | hit rate 2.4% among 320,000 | Huh7 NPC1 promoter luciferase reporter, 24 h | AID 485313, 2010; also: nearly all actives have a fitted effect of over 60% in size
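Huh7 reporter cells (NPC1 promoter driving luciferase) are dosed with compound for 24 h at 37 °C, 5% CO2; luciferase detection reagent is then added and luminescence measured after 10 min at ambient temperature.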
ELG1 repair inh = qHTS screen for small molecules that inhibit ELG1-dependent DNA repair in human embryonic kidney (HEK293T) cells expressing luciferase-tagged ELG1; HEK293T ELG1-luciferase reporter, luminescence, 16 h; DNA damage induced by 5-fluorouridine; Potency, µM (titrated, usually from 46.1 µM), usual class: inhibitors; hit rate 2.3% among 330,000; also: nearly all actives have a fitted effect of over 55% in size
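Step one: seed 2,000 cells per well. Step two: pin-transfer compound or DMSO alongside 5-fluorouridine. Step three: incubate 16 hr, 37 °C, 5% CO2. Step four: add ONE-Glo, wait 30 min, read luminescence.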
Rab9 promoter act = qHTS Assay for Rab9 Promoter Activators; hit rate 2.8% among 320,000; Huh7 Rab9 promoter-luciferase reporter, luminescence, 24 h; Potency, µM (titrated, usually from 9.22 µM), hits mostly activators; also: nearly all actives have a fitted effect of over 60% in size
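Huh7 cells stably carrying a Rab9 promoter-luciferase reporter, 1500 cells per well in OP-MEM I with 10% FBS, treated with compound 24 hours at 37C. Luciferase activity read by luminescence after 10 minutes with Amplite reagent.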
ELG1 genotox = qHTS screen for small molecules that induce genotoxicity in human embryonic kidney (HEK293T) cells expressing luciferase-tagged ELG1. hit rate 1.3% among 330,000. Potency, µM (titrated, usually from 46 µM), most hits filed as activators. HEK293T ELG1-luciferase reporter, luminescence, 16 h; also: nearly all actives have a fitted effect of over 60% in size
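16 hr compound incubation (37 °C, 5% CO2) of HEK293T cells carrying luciferase-tagged ELG1; luciferase then measured by ONE-Glo luminescence after 30 min at RT.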
FLuc modulator = qHTS profiling assay for firefly luciferase inhibitor/activator using purifed enzyme and Km concentrations of substrates (counterscreen for miR-21 project); Potency, µM (highest dose often 57.5 µM), hits mostly inhibitors; hit rate 6.9% among 360,000; purified FLuc, Km substrates, luminescence inhibition; AID 588342, 2011; also: nearly all actives have a fitted effect of over 55% in size
Target sequence (P08659 whole entry, looked up): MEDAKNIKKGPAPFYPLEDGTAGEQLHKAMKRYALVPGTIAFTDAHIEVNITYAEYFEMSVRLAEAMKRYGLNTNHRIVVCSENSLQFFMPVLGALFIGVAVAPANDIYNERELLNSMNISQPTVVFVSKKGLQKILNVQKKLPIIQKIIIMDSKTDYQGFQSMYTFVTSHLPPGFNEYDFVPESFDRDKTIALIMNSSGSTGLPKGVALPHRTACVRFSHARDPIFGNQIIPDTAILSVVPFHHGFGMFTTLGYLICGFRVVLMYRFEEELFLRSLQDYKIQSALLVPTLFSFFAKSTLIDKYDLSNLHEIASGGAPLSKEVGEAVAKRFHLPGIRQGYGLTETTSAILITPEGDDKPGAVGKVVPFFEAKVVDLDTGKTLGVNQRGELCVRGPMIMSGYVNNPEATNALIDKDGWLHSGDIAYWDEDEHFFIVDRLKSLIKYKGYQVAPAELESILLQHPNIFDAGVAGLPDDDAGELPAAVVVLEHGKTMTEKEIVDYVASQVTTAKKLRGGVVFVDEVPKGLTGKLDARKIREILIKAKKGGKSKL
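Purified P. pyralis luciferase, 10 nM final, with Km-level 10 uM D-luciferin and 10 uM ATP in 50 mM Tris acetate pH 7.5, 10 mM Mg acetate, 0.01% Tween-20, 0.05% BSA; 6-point qHTS titration about 60 µM downward; luminescence read.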
Hits are given with their value; n = inactive; u = inconclusive; x = no result shown; [ ] = dose if it differs, or a comment. Calls follow the shape of the dose curve; as a rule, active = well fitted curve in the direction sought with a large enough effect; inconclusive = small, poorly fitted or top-dose-only effect, or another doubt; inactive = no such curve, though single readings can be large; an effect the other way counts as inactive or inconclusive.

SMILES | SMN2 splice enh | NPC1 promoter act | ELG1 repair inh | Rab9 promoter act | ELG1 genotox | FLuc modulator
CC(C)CNC(=O)c1cc(-c2ccc(Cl)c(Cl)c2)on1 | n | u | u | 4.47µM | n | n
C=CCOCC(O)Cn1c(N2CCCC2)nc2c1c(=O)[nH]c(=O)n2C (stereo not given) | x | n | n | n | n | n
CC(Sc1nnc(-c2ccco2)o1)C(=O)NCCC1=CCCCC1 (stereo not given) | n | n | n | n | n | n
Cc1nn(-c2nc3ccccc3s2)c(N)c1Sc1ccc(F)cc1 | n | 3.2µM | u | 1.1µM | u | u
Cc1ccc(NCC(=O)N/N=C\C(Br)=C\c2ccccc2)cc1 | n | n | n | n | n | n
CCc1ccc(-c2cc(C(=O)N/N=C/c3ccco3)[nH]n2)cc1 | n | n | n | n | n | u
NC(=O)[C@@H]1CC2(CC(c3cccc(NC(=O)COc4ccc(Cl)cc4)c3)=NO2)CN1C(=O)c1ccccc1 (stereo not given in full) | x | n | n | n | n | 15.1µM
Cc1ccc2cc(NC(=O)c3ccc(C(C)(C)C)cc3)ccc2n1 | x | n | u | n | n | 9.53µM
CCn1ccc(C(=O)N2CCOCC2)n1 | n | n | n | n | n | n
Cc1ccc(Cl)cc1NC1=C/C(=N\S(=O)(=O)c2cccs2)c2ccccc2C1=O | n | n | 5.2µM | n | n | n
COc1cc(C)ccc1OCc1cc(C(=O)NC(C)Cn2cncn2)no1 (stereo not given) | x | 2.2µM | u | 1.6µM | u | u
O=C(NC1CCN(C(=O)N2c3ccccc3Sc3ccccc32)CC1)c1ccco1 | n | n | 23µM | n | n | n
COc1ccccc1NC(=O)c1ncoc1-c1ccco1 | x | x | x | x | x | n
Cc1nn(-c2ccccc2)c(Cl)c1C(=O)OCC(=O)NCCc1ccc(S(N)(=O)=O)cc1 | x | n | u | n | n | n
COc1cccc(Cn2c(C)c(CNCc3ccccc3Cl)c(C(=O)O)c2C)c1 | n | x | x | x | x | n
CCOC(=O)Cc1csc(NC(=O)c2ccc(C)cc2)n1 | x | n | n | n | n | 11µM
CCN(CC)c1ccc(C(=O)OCC(=O)Nc2sccc2C#N)cc1 | 10µM | 3.2µM | u | 2.8µM | u | 12µM
CCC(=O)Oc1c(Sc2ccc(Cl)cc2)c(C)nn1-c1ccccc1 | n | x | x | x | x | u
O=C(Nc1ccc(F)c(Cl)c1)C1CCN(c2ncnc3c2nc2n3CCCCC2)CC1 | x | n | 7.3µM | n | n[9.26 µM] | n
Cn1c(N=Nc2ccc(N3CCOCC3)cc2)[n+](C)c2ccccc21 | n | n | n | n | n | 7.6µM
COc1ccc(CNC(=O)Cn2c(=O)ccc3cc(S(=O)(=O)N4CCCC4)ccc32)cc1 | x | x | x | x | x | n
CCc1ccc(CN(Cc2cn[nH]c2-c2ccc(OC)cc2)C(=O)Nc2cc(Cl)ccc2OC)cc1 | x | x | x | x | x | n
Cc1ccc(CC(=O)Nc2ccc3c(c2)N(C)C(=O)c2ccccc2S3)cc1 | x | x | x | x | x | n
COc1ccccc1NC(=O)c1ccc(NC(=O)c2ccc(=O)[nH]c2)cc1 | x | n | n | n | n | n
CCn1cc(S(=O)(=O)c2cccc(Cl)c2)c(=O)c2cc(F)c(N3CCN(C)CC3)cc21 | x | x | x | x | x | n
SMILES | SMN2 splice enh | NPC1 promoter act | ELG1 repair inh | Rab9 promoter act | ELG1 genotox | FLuc modulator
O=C(Nc1ccccc1)OCCN1CCN(Cc2ccccc2)CCC1=O | n | n | n | n | n | n
Cc1ccc2c(c1)nnn2C1CCN(C(=O)NC23CC4CC(CC(C4)C2)C3)CC1 | n | n | u | n | n | n
Cc1ccc(-c2nnc(/C=C/c3ccccc3)o2)cc1 | 17.8µM | n | u | n | u | 16.9µM
CCOC(=O)C1(Nc2nccs2)Sc2ccccc2NC1=O (stereo not given) | n | n | 7.3µM | n | n | u
O=C(Nc1ccc(NC(=O)c2ccccc2Br)cc1)c1ccccc1 | x | n | u | n | u | n
N#C/C(=C(/O)c1ccco1)c1nc2ccccc2s1 | n | 2.24µM | u | 3.16µM | n | 8.49µM
Cc1ccsc1/C=N\NC(=O)c1cc(C(C)(C)C)[nH]n1 | 11µM | 2.8µM | u | 2.8µM | u | 12µM
COc1cc(NC(=S)N2CCN(C(c3ccccc3)c3ccccc3)CC2)cc(OC)c1 | 13µM | n | n | n | n | n
COc1cccc(/C=N/Nc2nc(N3CCCC3)nc(N3CCCC3)n2)c1O | n | n | 15µM | n | n | u
N#Cc1cccnc1Nc1ccc(Cl)cc1 | n | n | n | n | n | n
O=C(C1=C[C@H](c2ccc(Br)cc2)C[C@H](OCCCCO)O1)N1CCOCC1 | x | 0.025µM | u | 0.02µM | n | n
Cc1occc1C(=O)Nc1ccc2ccccc2c1 | 11.2µM | 1.41µM | u | 2.51µM | u | 3.38µM
O=C(N/N=C/c1ccc(O)cc1)c1cc(C2CC2)[nH]n1 | x | n | n | n | n | n
O=C(N/N=C/c1cccs1)c1ccccn1 | 25µM | 3.5µM | u | 2.5µM | u | 11µM
Cc1ccc(NS(=O)(=O)c2cc3c4c(cccc4c2)C(=O)NC3=O)cc1C | x | n | 16µM | n | n | n
Cc1cc(C)n(-c2nc(-c3cccc(Cl)c3)cs2)n1 | n | u | u | u | u | 10.7µM
COc1ccc(C(=O)N(Cc2sccc2C)C2CCS(=O)(=O)C2)cc1Cl (stereo not given) | n | x | x | x | x | n
Cc1ccc(C)c(Nc2cc(C)nc3ncnn23)c1 | x | u | u | 0.1µM | n | n
O=C(CN1C(=O)S/C(=C\C=C\c2ccccc2)C1=O)NC1CCS(=O)(=O)C1 (stereo not given) | x | 2.51µM | u | 2.82µM | n[9.26 µM] | 5.36µM
CNC(=O)[C@H]1O[C@@H](n2cnc3c(NCc4ccc(N)cc4)ncnc32)[C@H](O)[C@@H]1O | n | n | x | n | x | x
CC1CCc2sc(C(=O)NCC3CCCO3)cc2C1 (stereo not given) | x | 2.82µM | u | 3.98µM | u | 10.7µM
